Source: PubChem
An excerpt weighted towards active compounds, which were near 9.4% of everything screened.
Rab9 promoter act – Rab9 promoter activation | actives 2.8% (n = 320,000) | Huh7 Rab9 promoter-luciferase reporter, luminescence, 24 h | Potency, µM (highest dose often 9.22 µM), without a hit: at the highest dose activation, negative = inhibition, hits mostly activators | AID 485297; also: % of control where 0% means no effect; nearly all actives have a fitted effect of over 60% in size
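Steps: seed 1500 Huh7 Rab9-luc cells per well, rest 2 h at 37 °C; add compound in DMSO; incubate 24 h; add luciferase reagent, 10 min ambient; read luminescence.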
SMN2 splice enh – enhancers of SMN2 splice variant expression | actives 2.8% (n = 210,000) | AID 1458 | Potency, µM (top dose mostly 46.1 µM), for inactives: at the highest dose activity change, positive = activation, hits mostly activators | HEK293 SMN2-luciferase splicing reporter, luminescence, 30-36 h; also: % of control where 0% means no effect; nearly all actives have a fitted effect of over 55% in size
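qHTS luciferase splicing reporter: luminescence rises when SMN2 exon 7 is included in transfected HEK293 cells. Compound exposure lasted 30-36 h at 37C, with 4.5 mM final sodium butyrate as control, followed by a ONE-Glo read.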
FLuc modulator – firefly luciferase modulation, counter-screen for miR-21 project | purified FLuc, Km substrates, luminescence inhibition | P08659 | actives 6.9% (n = 360,000) | AID 588342 | Potency, µM (highest dose often 57.5 µM), for inactives: at the top dose activity change, negative = inhibition, most hits filed as inhibitors;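 also: plate controls were vehicle for no effect and reference inhibitor for full effect; nearly all actives have a fitted effect of over 55% in size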
Target sequence (P08659 whole entry, looked up): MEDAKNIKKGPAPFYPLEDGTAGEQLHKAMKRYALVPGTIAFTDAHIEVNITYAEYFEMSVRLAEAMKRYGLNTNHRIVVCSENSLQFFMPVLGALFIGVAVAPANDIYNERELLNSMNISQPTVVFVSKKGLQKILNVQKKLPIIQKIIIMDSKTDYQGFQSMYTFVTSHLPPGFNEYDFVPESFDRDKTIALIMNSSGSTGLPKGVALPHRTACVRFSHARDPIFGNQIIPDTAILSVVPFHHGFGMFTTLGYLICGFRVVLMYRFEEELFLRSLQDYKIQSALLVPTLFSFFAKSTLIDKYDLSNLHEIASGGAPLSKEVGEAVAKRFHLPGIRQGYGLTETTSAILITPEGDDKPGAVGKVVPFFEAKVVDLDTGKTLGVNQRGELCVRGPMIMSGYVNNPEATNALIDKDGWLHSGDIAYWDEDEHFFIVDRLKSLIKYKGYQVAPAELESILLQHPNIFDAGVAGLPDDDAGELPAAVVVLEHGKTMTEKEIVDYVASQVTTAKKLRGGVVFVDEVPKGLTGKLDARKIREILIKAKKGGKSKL
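Purified P. pyralis luciferase (10nM final) with 10uM D-luciferin and 10uM ATP (Km levels) in 50mM Tris acetate pH 7.5, 10mM Mg acetate, 0.01% Tween-20, 0.05% BSA; qHTS 6-point titration, ~60 µM downward; luminescence read.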
ELG1 genotox – inducers of genotoxicity in HEK293T ELG1-luciferase cells. HEK293T ELG1-luciferase reporter, luminescence, 16 h. Potency, µM (top dose mostly 46 µM), without a hit: top-dose activity change, positive = activation, most hits filed as activators. actives 1.3% (n = 330,000); also: % of control where 0% means no effect; nearly all actives have a fitted effect of over 60% in size
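Step 1: seed 2,000 HEK293T ELG1-luciferase cells per well. Step 2: add compound or DMSO, incubate 16 hr at 37 °C. Step 3: ONE-Glo, 30 min at room temperature, read luminescence.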
ELG1 DNA repair – inhibitors of ELG1-dependent DNA repair in HEK293T cells | HEK293T ELG1-luciferase reporter, luminescence, 16 h; DNA damage induced by 5-fluorouridine | Potency, µM (top dose mostly 46.1 µM), without a hit: at the highest dose activity change, negative = inhibition, actives largely listed as inhibitors | actives 2.3% (n = 330,000); also: % is scaled to controls: 0 for no effect and ±100 for the full control effect; nearly all actives have a fitted effect of over 55% in size
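Overnight (16 hr) co-exposure of 2,000 cells/well to 5-fluorouridine and compound at 37 °C preceded detection. Luciferase was quantified via ONE-Glo luminescence; loss of signal denotes inhibition.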
NPC1 prom act – NPC1 promoter activation; Potency, µM (doses to about 9.22 µM), without a hit: at the top dose activation, usual class: activators; actives 2.4% (n = 320,000); AID 485313; Huh7 NPC1 promoter luciferase reporter, 24 h; also: % of control where 0% means no effect; nearly all actives have a fitted effect of over 60% in size
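Stable NPC1-promoter luciferase Huh7 line; cpd (DMSO) 24 h, 37 °C, 5% CO2; Amplite luciferase reagent 10 min RT; luminescence readout. qHTS format.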
* marks the source's active call; other numbers are inactive results; u = inconclusive; x = not tested or not shown; [ ] = another dose, or the depositor's remark. Calls follow the shape of the dose curve; as a rule, active = well fitted curve in the direction sought with a large enough effect; inconclusive = small, poorly fitted or top-dose-only effect, or another doubt; inactive = no such curve, though single readings can be large; an effect the other way counts as inactive or inconclusive. Potency is read from the fitted curve at half-maximal effect.

SMILES	Rab9 promoter act	SMN2 splice enh	FLuc modulator	ELG1 genotox	ELG1 DNA repair	NPC1 prom act
N/C(=N\OCc1ccc([N+](=O)[O-])cc1)c1ccccn1	u	0.79µM*	0.38µM*	0.082µM*	u	u
O=C(N/N=C/c1cccc(O)c1)c1csc2ccccc12	-5%	0%	21µM*	16%	u	16%
Cc1ccc(OCC(=O)N(Cc2ccccc2)c2ccccn2)cc1	-2%	-26%	-9%	1%	0%	0%
NCCC[C@@H](CC(=O)N[C@@H]1CCCC[C@H]1C(=O)N[C@H](CC(=O)N[C@@H](CCC(=O)O)CC(=O)O)Cc1ccccc1)NC(=O)C[C@H](Cc1c[nH]c2ccccc12)NC(=O)[C@@H]1CNCC[C@H]1N	x	-9%	x	x	x	x
CC(C)[C@@H](C)/C=C\[C@@H](C)[C@@H]1CC[C@H]2C3=CC=C4C[C@@H](O)CC[C@]4(C)[C@H]3CC[C@]21C	x	-1%[9.22 µM]	x	x	x	x
CCN(c1ccccc1)S(=O)(=O)c1cc(C(=O)Nc2ccc(F)c(F)c2)ccc1F	-13%	-67%	-1%	-5%	21µM*	-7%
CCC(C)Cn1c(COc2ccc(OC)cc2)nc2ccccc21 (configuration not stated)	x	-30%	u	x	x	x
CCN(CC)CCCN(Cc1cc2cc3c(cc2[nH]c1=O)OCO3)C(=S)Nc1ccc(OC)cc1	0%	x	2%	3%	-2%	0%
CSc1ccccc1C(=O)Nc1ncc(C)s1	-1%	-6%	u	14%	u	-1%
CCOc1ncccc1C(=O)Nc1ccc2c(C)cc(=O)oc2c1	u	-11%	0%	2%	1%	3.5µM*
Cc1ccc(-c2nn(-c3ccccc3)cc2C=O)o1	u	10µM*	3µM*	u	u	9%
CCCCCCCCC#CCC#CCC#CCCCC(=O)O	x	10%	x	x	x	x
C=C(C(C)=O)C(O)c1ccc(Cl)cc1 (configuration not stated)	x	5%	x	x	x	x
Cc1cc[n+](-c2ccccc2)c2ccccc12	-21%	-71%	6%	-4%	10µM*	-26%
CC(C)(CC(=O)O)CC(=O)Nc1cc(C(F)(F)F)cc(C(F)(F)F)c1	2%	x	-1%	0%	-29%	2%
O=C(O)CNC(=O)c1ccccc1O	x	-13%[9.22 µM]	x	x	x	x
CC(C)CCCC(C)C1CCC2C3CC=C4CC(=O)CC[C@@]4(C)C3CC[C@@]12C (some centres not stated)	x	2%	x	x	x	x
O=C(CCc1nnc(C2CCCCC2)o1)N1CCN(c2ccccc2F)CC1	3.5µM*	x	12µM*	u	u	2.5µM*
COC(=O)[C@@]12CCCCN1[C@H](c1ccc(-c3ccc(F)cc3)c(OC)c1)[C@H]1C(=O)N(C)C(=O)[C@H]12	x	x	x	-7%	13µM*	x
CCN(CC)CCCNC(=O)c1ccc2nc(CCc3ccccc3)oc2c1	x	x	-2%	x	x	x
COC(=O)c1cccc(NC(=O)CSc2nc3cccnc3n2C)c1	-8%	-22%	u	-17%	13µM*	-5%
O=C(NC(=S)N1CCOCC1)c1cn(-c2ccccc2)nc1-c1ccc(F)cc1	-1%	x	-12%	-2%	-22%	1%
c1ccc(C(c2cccc3c2ccc2ccccc23)[C@H](c2ccccc2)c2cccc3c2ccc2ccccc23)cc1 (some centres not stated)	x	-1%[9.22 µM]	x	x	x	x
Cc1ccc(/C=C/C(=O)NC2CCCCCCC2)o1	u	u	24µM*	u	u	28%
O=c1nc2ccccc2c2n1CC(CN1CCN(c3ccccc3)CC1)N2 (configuration not stated)	x	-5%	x	x	x	x
SMILES	Rab9 promoter act	SMN2 splice enh	FLuc modulator	ELG1 genotox	ELG1 DNA repair	NPC1 prom act
COc1ccc(Nc2cc(C(=O)NCc3ccccc3)c3ccccc3n2)c(OC)c1	x	-1%	8.5µM*	x	x	x
O=C(CN1CCCCC1)N/N=C/c1ccc(Cl)cc1	7%	x	-13%	3%	11%	-1%
CC(C)(C)c1ccc(C(=O)NCCc2ccccc2)cc1	0.089µM*	x	0.76µM*	u	u	0.35µM*
COc1cccc2[nH]c3c(N4CCc5ccccc5C4)ncnc3c12	1%	x	-1%	-8%	13µM*	4%
CCOc1ncccc1C(=O)OCC(=O)c1ccc(F)cc1	1%	11%	u	-3%	-8%	u
CCS(=O)(=O)N1CCc2cc(C(=O)NCc3ccccc3OC)ccc21	x	x	-7%	x	x	x
CCOC(=O)C1CCN(Cc2ccc(OCc3ccccc3)cc2)CC1	4%	x	-16%	-3%	1%	-3%
Cc1cccc(NC(=O)CSc2nc3n[nH]c(C)c3c(=N)n2-c2cccc(Cl)c2)c1	x	x	-6%	x	x	x
CCOC(=O)c1c2c3c(cccc3[nH]c1=O)C(=O)c1ccccc1-2	-3%	14%	1%	-1%	2%	-2%
O=C(O)CSc1nc(-c2ccccc2)nc2c1oc1ccccc12	-3%	-7%	21µM*	0%	0%	3%
CCN(Cc1ccccc1)c1ccc(N=Nc2nn(C)c(C)c2[N+](=O)[O-])cc1	25%	u	15µM*	11%	u	20%
O=S(=O)(c1cccc(F)c1)N1CCN(c2nc(-c3cccnc3)nc3ccccc23)CC1	x	x	x	-8%	10µM*	x
COc1ccccc1C1=NC(c2ccc(C)cc2)N=C1C (configuration not stated)	u	u	15µM*	-8%	u	u
Cc1cccc(NC(=O)c2cnc3sc(N4CCCC4)nn3c2=O)c1C	x	x	0%	x	x	x
CC(=O)Nc1ccc(Nc2ncnc3c2cnn3-c2ccccc2)cc1	u	-12%	-8%	9%	u	u
COc1ccc(CCNC(=O)c2ccc3ccccc3n2)cc1	22%	x	u	18µM*	u	6%
O=C(NN1C(=O)/C(=C/c2cccs2)SC1=S)c1cccnc1	-6%	x	-19%	1%	-18%	0%
CCOCCCNc1ncnc2c1cnn2-c1ccc(C)c(C)c1	x	x	11µM*	x	x	x
COc1ccc(-c2onc(C)c2-c2cscn2)c(O)c1	2%	5%	3%	-1%	-17%	0%
COc1ccc(OC)c(-c2noc(N3CCN(c4cc(C)ccc4C)CC3)n2)c1	x	x	-8%	x	x	x
Cc1ccc(-c2cc(C(=O)N/N=C/c3ccco3)[nH]n2)cc1	15%	16%	21µM*	9%	u	-1%
Cc1ccc(NC(=O)/C(C#N)=C/c2ccc(-c3ccc(Cl)c(C(=O)O)c3)o2)cc1C	x	-6%	3.8µM*	x	x	x
N/C(=N\OC(=O)c1ccco1)c1ccc(Cl)cc1	u	x	24µM*	7.3µM*	u	u
Cc1ccc(NC(=O)/C=C/c2ccc3c(c2)OCO3)nc1	2.5µM*	2.8µM*	2.1µM*	u	u	2.5µM*
COc1ccccc1C(=O)N(Cc1ccco1)Cc1ccccc1F	x	-16%	-20%	x	x	x
